About 13,000 (27%) of roughly 48,000 compounds showed an effect of 50% or more. The list shows a part of the results.

This assay deals with Wolbachia pipientis. Description: Anti-Wolbachia Cell-Based Screen. On the set-up: scale not given: in the data most compounds retested in dose-response had high values. It counts as functional. Conditions: 5 µM.
Consider `CC1CCc2nc(O)c(C(=O)NCCCN3CCN(C)CC3)cc2C1` (centres undefined), for which the “Percent Effect” value is -5.002%.

For `O=C(NCc1cccnc1)[C@@H]1C[C@H]2[C@H](CCN2c2ncc(F)cn2)O1.O=C(O)C(F)(F)F.O=C(O)C(F)(F)F`, the “Percent Effect” value is listed as -1.497%.

With `CCOCCC(=O)N(C)c1ccc(F)c(Cl)c1`, the “Percent Effect” value is reported as -4.782%.

As to `CC(NC(=O)COc1ccc(Cl)cc1Cl)c1nncn1C(C)C` (centres undefined), the “Percent Effect” value is 0.4331%.

On to `NC(=O)N1CCc2cc(C(=O)O)c(-c3ccsc3)nc2CC1.O=C(O)C(F)(F)F`, for which the “Percent Effect” value is -21.16%.

As for `Cc1cnn(CC2CCCN2Cc2cc(=O)n3ccccc3n2)c1` (centres undefined), the “Percent Effect” value was determined as 2.976%.

`Cc1cc(C)n(CC2CN(CC(=O)NC3CCCC3)CCO2)n1` (centres undefined): the “Percent Effect” value turned out to be -2.568%.

Regarding `COCC1CN(Cc2ccc(OC)cc2)S(=O)(=O)c2cnccc2O1` (centres undefined), the “Percent Effect” value was found to be 99.8%.

As to `O=C(N[C@@H]1CN(C2CCCC2)C[C@@H]2CCCO[C@@H]21)c1cnccn1.O=C(O)C(F)(F)F`, the “Percent Effect” value was -9.219%.

For the molecule `Cc1nc(CN2CCCC(Cn3cc(CCO)nn3)C2)c[nH]1` (centres undefined), the “Percent Effect” value is 12.54%.

As for `CCCC(=O)N(C)C(c1cccc(F)c1)c1ccccn1` (centres undefined), the “Percent Effect” value is 104.7%.

For the molecule `Cn1ccc(C(=O)NC2CCC23CCN(C(=O)c2ccccn2)CC3)c1` (centres undefined), the “Percent Effect” value was determined as -6.667%.

In the case of `O=C(O)CC(O)(CC(=O)O)C(=O)O.c1ccc([C@@H]2CN(Cc3ccncc3)C[C@H]2c2cc[nH]n2)cc1`, the “Percent Effect” value amounted to 114%.

For the molecule `CCc1nnc2n1CCN(C(=O)c1ccc3c(c1)NC(=O)CO3)C2`, the “Percent Effect” value is -1.668%.

In the case of `N#Cc1cccnc1N1CCC(Nc2ccccc2)C1` (centres undefined), the “Percent Effect” value was determined as 96.82%.

`Cl.O=C(Nc1cccc(CNCc2csc(Br)c2)c1)C1CC1`: the “Percent Effect” value was 8.664%.

As to `CN(C)c1ccc2c(c1)CN(C(=O)c1ccco1)C2c1cnco1` (centres undefined), the “Percent Effect” value was 6.499%.

Take `CCc1n[nH]c(C2CN(C(=O)Cn3ccccc3=O)CCO2)n1` (centres undefined): the “Percent Effect” value turned out to be 10.71%.

As to `COC(=O)c1ccc(N2CCN(CCS(C)(=O)=O)C(C)C2)cc1` (centres undefined), the “Percent Effect” value is 130.9%.

With `CC(C)NC(=O)NCCn1cnc(C2CCCC2)cc1=O`, the “Percent Effect” value was -0.7993%.

`CN(C)C(=O)CN1C[C@@H]2CC[C@H](C1)N(Cc1ccc(Cl)cc1Cl)C2`: the “Percent Effect” value is given as -35.05%.

Consider `O=C(CCC(=O)c1cccs1)NC1(C(=O)NCC2CC2)CCCC1`, for which the “Percent Effect” value is listed as 1.426%.

With `CC(C)c1nc(CN(C)C2CCN(Cc3nnc(C4CC4)o3)C2)no1` (centres undefined), the “Percent Effect” value worked out at 123.9%.

As to `Cc1nc(C2CCCN(C(=O)c3ccnc(N(C)C)c3)C2)no1` (centres undefined), the “Percent Effect” value was found to be 127.7%.

As to `COc1c(C2CCCN2CC(=O)NCc2ccccn2)c(C)nn1C` (centres undefined), the “Percent Effect” value came out at 101.4%.

As for `Cc1ncccc1C(=O)NC1(c2cccc(F)c2)CCOCC1`, the “Percent Effect” value was -2.77%.

`CNCC[C@H]1CC(C)(C)Oc2ccc(OC)cc21`: the “Percent Effect” value worked out at 108.6%.

With `O=C(C1CSc2ccccc2O1)N1CCN(CCO)CC1` (centres undefined), the “Percent Effect” value was -0.8425%.

Regarding `O=S(=O)(N1CCOCC1)N1CCOC(CCCc2ccccc2)C1` (centres undefined), the “Percent Effect” value was 5.354%.

For the molecule `CS(=O)(=O)Cc1nc(CN2CCOc3ccccc3C2)cs1`, the “Percent Effect” value is 2.526%.

As to `Cc1ncc(CNC(=O)N(C)C2CCN(c3ccccc3)C2=O)s1` (centres undefined), the “Percent Effect” value is given as -4.731%.

As to `COc1ccc(CN2CCCC(Nc3cccc(F)c3)C2)cc1O` (centres undefined), the “Percent Effect” value is on record as -4.671%.

In the case of `CCN1CCOCC2(CCCN(C(=O)c3cnccn3)C2)C1` (centres undefined), the “Percent Effect” value came to 95.08%.

Turning to `COCCN1C(=O)[C@H]2CC[C@@H]1CN(Cc1nnc(-c3ccccc3)o1)C2`, the “Percent Effect” value came out at 112.1%.

On to `CS(=O)(=O)N1CC[C@H]2O[C@H](C(=O)NCCc3ccncc3)CC[C@H]21.O=C(O)C(F)(F)F`, for which the “Percent Effect” value was -5.225%.

Take `COCCNS(=O)(=O)c1ccc(Cl)c(C(=O)N(C)Cc2sccc2C)c1`: the “Percent Effect” value is given as 1.059%.

In the case of `CC(C)CC(CNC(=O)c1cccnc1Oc1cccnc1)N(C)C` (centres undefined), the “Percent Effect” value amounted to -29.76%.

For `CS(=O)(=O)N1C[C@@H]2CC[C@H](C1)N(C(=O)CCn1cnc3ccccc31)C2`, the “Percent Effect” value was 6.293%.

As to `COc1ccc(C)cc1C1(CNc2cn[nH]c(=O)c2Cl)CCOCC1`, the “Percent Effect” value is given as 1.939%.

With `Cc1cc(CCC(=O)N(C)C)nc(C2CCCCN2)n1.Cl.Cl` (centres undefined), the “Percent Effect” value was found to be 123.4%.

As for `Cc1cc(C)nc(Nc2nccnc2C2CCCN(C(C)C)C2)n1` (centres undefined), the “Percent Effect” value is 76.04%.

In the case of `CN(CCc1ccccc1)C(=O)c1cc(CN2CCC(O)CC2)on1`, the “Percent Effect” value amounted to -17.23%.

As for `Cn1cnnc1C1CCCN(C(=O)c2ccccc2Cl)C1` (centres undefined), the “Percent Effect” value is on record as 1.344%.

On to `Cc1ccc(-c2nnc(CNC(=O)c3cccnc3)o2)cn1`, for which the “Percent Effect” value worked out at 101.6%.

In the case of `COc1ccccc1N1CCC(CNCc2ccc(C#N)cc2)C1` (centres undefined), the “Percent Effect” value is reported as 109.5%.

In the case of `COC(=O)c1cc(NS(=O)(=O)c2cn(C)cn2)c(F)cc1F`, the “Percent Effect” value is given as -3.496%.

Turning to `N#Cc1ccc(SCCCO)c(F)c1`, the “Percent Effect” value was -3.443%.

Take `Fc1cccc(CCN(c2ccc3nnnn3n2)C2CC2)c1`: the “Percent Effect” value was -14.94%.

For `CCCn1ccc(C(=O)N2CCC(C)CC2)n1`, the “Percent Effect” value came out at -7.324%.

The record behind these values is ChEMBL document CHEMBL3988442, “University of Dundee, Small-Polar-MMV Screening Library” (2021).
